This is one part of the list. How many sequences the whole screen found active is unknown.
B1: HC680 (peptide)
chain: CALLGCIITSAGNASASA
B2: HC2441 (peptide)
chain: CANREVPCHRAGNASASA
B3: HC2241 (peptide)
chain: CAEVVTSTNVAGNASASA
B4: HC1178 (peptide)
chain: CAITGHVKNGAGNASASA
B5: HC1046 (peptide)
chain: CAGIQYLAGLAGNASASA
B6: FS-2424 (peptide)
chain: CARKKKVWDYAGNASASA
B7: FS-1653 (peptide)
chain: CARRHEKKRKAGNASASA
B8: FS-2920 (peptide)
chain: CARFFRYLHTAGNASASA
B9: FS-1265 (peptide)
chain: CARRHRARRAAGNASASA
B10: FS-2449 (peptide)
chain: CARRKKEVRKAGNASASA
B11: FS-2552 (peptide)
chain: CARFDRIAHTAGNASASA
B12: FS-489 (peptide)
chain: CARKTRARRAAGNASASA
B13: FS-1266 (peptide)
chain: CARRHRATRKAGNASASA
B14: FS-3226 (peptide)
chain: CARKTRSTHTAGNASASA
B15: HC621 (peptide)
chain: CAFCALARKMAGNASASA
B16: HC2122 (peptide)
chain: CAQDVVCCSMAGNASASA
B17: HC1064 (peptide)
chain: CALLFNILGGAGNASASA
B18: FS-383 (peptide)
chain: CATAHRIKRAAGNASASA
B19: FS-1670 (peptide)
chain: CAERKRECQLAGNASASA
B20: FS-650 (peptide)
chain: CAERKRIKRAAGNASASA
B21: FS-1069 (peptide)
chain: CARPRRAKRFAGNASASA
B22: FS-1925 (peptide)
chain: CARSGRGPFGAGNASASA
B23: FS-1065 (peptide)
chain: CARPARLHRFAGNASASA
B24: FS-3079 (peptide)
chain: CARSGRHVVFAGNASASA
B25: FS-3163 (peptide)
chain: CARPRRFMDLAGNASASA
B26: FS-1271 (peptide)
chain: CARSGRAKRFAGNASASA
B27: FS-791 (peptide)
chain: CAHERRMKRFAGNASASA
B28: FS-225 (peptide)
chain: CADLGRAKRFAGNASASA

Molecular target: furin, P09958
Assay: furin cleavage Z-score vs untreated control; higher = more cleavage, active = 3.5 or more, inactive = 1 or less, 8 variable residues between constant flanks
Summary of the method: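 Purified furin digested bead-held 8-mer peptide–cDNA fusions at 1:10 enzyme:substrate in 0.01 ml of 50 mM HEPES pH 7.5 with CaCl2 and NaCl for 7.5, 15 or 30 min. The cleavage Z-score compares sequencing counts of released DNA with furin-free reactions on a log scale, with lowess adjustment and median absolute deviation scaling.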

Sequence of furin, P09958 (P09958 whole entry): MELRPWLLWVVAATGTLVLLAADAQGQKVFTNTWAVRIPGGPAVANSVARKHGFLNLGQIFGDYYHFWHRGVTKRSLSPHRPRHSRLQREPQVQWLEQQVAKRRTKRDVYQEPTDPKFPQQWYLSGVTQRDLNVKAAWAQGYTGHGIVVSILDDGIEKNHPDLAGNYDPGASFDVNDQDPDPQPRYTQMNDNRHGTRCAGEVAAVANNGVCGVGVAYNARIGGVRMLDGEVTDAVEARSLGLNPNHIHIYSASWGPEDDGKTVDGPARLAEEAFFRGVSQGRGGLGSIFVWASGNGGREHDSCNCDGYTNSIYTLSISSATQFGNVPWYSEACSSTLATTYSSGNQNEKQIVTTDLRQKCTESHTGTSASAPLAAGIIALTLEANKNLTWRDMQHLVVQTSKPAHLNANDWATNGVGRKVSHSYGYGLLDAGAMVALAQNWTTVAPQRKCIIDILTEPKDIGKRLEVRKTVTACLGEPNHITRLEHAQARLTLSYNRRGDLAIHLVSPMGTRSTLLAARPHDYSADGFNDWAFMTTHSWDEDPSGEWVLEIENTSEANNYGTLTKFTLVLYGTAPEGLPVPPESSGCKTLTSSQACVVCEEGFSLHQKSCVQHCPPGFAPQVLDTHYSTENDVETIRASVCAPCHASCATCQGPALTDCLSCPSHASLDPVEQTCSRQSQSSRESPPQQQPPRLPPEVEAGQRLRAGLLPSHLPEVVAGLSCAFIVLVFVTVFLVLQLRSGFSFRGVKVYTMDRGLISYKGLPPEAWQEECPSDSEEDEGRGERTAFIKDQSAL

Sequence | furin cleavage Z-score (7.5 min) | furin cleavage Z-score (15 min) | furin cleavage Z-score (30 min)
B1 | -0.345 (inactive) | -1.06 (inactive) | -1.24 (inactive)
B2 | 1.82 | -0.276 (inactive) | 0.432 (inactive)
B3 | 0.759 (inactive) | 0.285 (inactive) | 0.157 (inactive)
B4 | -0.0306 (inactive) | -2.29 (inactive) | -0.221 (inactive)
B5 | 0.778 (inactive) | 0.268 (inactive) | 0.333 (inactive)
B6 | 0.95 (inactive) | -1.66 (inactive) | -0.314 (inactive)
B7 | -1.27 (inactive) | -0.15 (inactive) | -1.21 (inactive)
B8 | -0.737 (inactive) | -1.73 (inactive) | 0.025 (inactive)
B9 | 12.1 (active) | 11 (active) | 9.18 (active)
B10 | -0.452 (inactive) | -0.724 (inactive) | 1.33
B11 | 0.362 (inactive) | -0.331 (inactive) | 0.407 (inactive)
B12 | 11.1 (active) | 11.3 (active) | 9.01 (active)
B13 | 7.21 (active) | 8.97 (active) | 6.15 (active)
B14 | 10.5 (active) | 11.5 (active) | 7.23 (active)
B15 | 0.374 (inactive) | 0.367 (inactive) | 0.832 (inactive)
B16 | -0.38 (inactive) | -0.828 (inactive) | -1.79 (inactive)
B17 | -0.771 (inactive) | -1.63 (inactive) | -1.52 (inactive)
B18 | 9.97 (active) | 8.71 (active) | 6.96 (active)
B19 | 0.036 (inactive) | 1.4 | -0.462 (inactive)
B20 | 9.45 (active) | 8.85 (active) | 7.6 (active)
B21 | 9.54 (active) | 11 (active) | 9.13 (active)
B22 | -0.792 (inactive) | -2.29 (inactive) | -0.384 (inactive)
B23 | -0.918 (inactive) | 0.964 (inactive) | 0.792 (inactive)
B24 | -0.951 (inactive) | 0.442 (inactive) | 1.42
B25 | 0.819 (inactive) | 0.127 (inactive) | 1.71
B26 | 10.1 (active) | 10.5 (active) | 11.1 (active)
B27 | 10 (active) | 11.5 (active) | 9.74 (active)
B28 | 6.94 (active) | 8.17 (active) | 9.16 (active)
